This passage reports Potency results from PubChem BioAssay (NCATS).

Results filed as inconclusive are left out. Entries that show only a call come without a potency. The source made the active and inactive calls. Calls follow the shape of the dose curve; as a rule, active = well fitted curve in the direction sought with a large enough effect; inconclusive = small, poorly fitted or top-dose-only effect, or another doubt; inactive = no such curve, though single readings can be large; an effect the other way counts as inactive or inconclusive.

Chain of Glutaminase kidney isoform, mitochondrial (Homo sapiens) (O94925 whole entry, looked up, canonical isoform): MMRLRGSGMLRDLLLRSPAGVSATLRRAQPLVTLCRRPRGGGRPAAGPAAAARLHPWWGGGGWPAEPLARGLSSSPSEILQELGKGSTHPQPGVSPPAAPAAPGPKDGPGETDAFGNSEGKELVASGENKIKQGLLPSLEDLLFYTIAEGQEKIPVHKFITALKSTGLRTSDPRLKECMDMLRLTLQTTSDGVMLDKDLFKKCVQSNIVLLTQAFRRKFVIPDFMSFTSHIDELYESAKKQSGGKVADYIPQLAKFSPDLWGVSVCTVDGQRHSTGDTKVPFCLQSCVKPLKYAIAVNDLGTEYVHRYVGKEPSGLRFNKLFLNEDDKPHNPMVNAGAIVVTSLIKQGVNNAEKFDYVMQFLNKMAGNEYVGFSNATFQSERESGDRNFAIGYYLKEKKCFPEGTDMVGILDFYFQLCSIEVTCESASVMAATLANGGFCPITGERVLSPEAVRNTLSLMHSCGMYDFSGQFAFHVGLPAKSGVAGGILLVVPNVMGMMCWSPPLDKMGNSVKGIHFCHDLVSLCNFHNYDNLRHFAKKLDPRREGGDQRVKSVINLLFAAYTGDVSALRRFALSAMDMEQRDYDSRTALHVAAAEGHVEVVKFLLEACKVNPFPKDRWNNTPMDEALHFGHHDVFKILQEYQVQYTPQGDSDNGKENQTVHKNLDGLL

One assay addresses Glutaminase kidney isoform, mitochondrial (Homo sapiens) (UniProt O94925). The assay can be described thus: qHTS for Inhibitors of Glutaminase (GLS): LOPAC Validation (AID 624146).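 Also: glutamate product detected by oxidase and peroxidase coupled Amplex red fluorescence gain; nearly all actives have a fitted effect of over 60% in size.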 Particulars: glutaminase enzyme activity inhibition; series mostly up to 46.1 µM. In a few lines:
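Glutamate formation by hKGA was monitored fluorometrically using coupled glutamate oxidase, HRP and Amplex Red. Substrate was added as 1 mM L-glutamine solution; incubation was 30 min at RT after an initial read.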
For orientation: qHTS replaces the single test concentration by a dilution series.
For `N=c1ccn2c(n1)O[C@H]1[C@H](O)[C@@H](CO)O[C@H]12`, the Potency entry was “inactive”.

Consider `Cc1ccccc1CNc1ncnc2c1ncn2C1OC(CO)C(O)C1O` (configuration not stated), for which the Potency entry was “inactive”.

With `CCC1C(=O)OCC1Cc1cncn1C` (configuration not stated), the Potency result was “inactive”.

For `C=CC(N)CCC(=O)O` (configuration not stated), the Potency result was “inactive”.

Consider `CC(N)C(=O)OC(C)(C)Cc1ccc(Cl)cc1` (configuration not stated), for which the Potency result is “inactive”.

On to `COc1ccc(/C=C/C(=O)Nc2ccccc2C(=O)O)cc1OC`, for which the Potency entry is “inactive”.

Tested on in a further assay: not listed separately
The assay can be described thus: qHTS of Trypanosoma Brucei Inhibitors: LOPAC Validation (AID 624147). The following applies: purified enzyme assay, luminescence, 45 min; series mostly up to 57.5 µM. In a few lines:
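In this concentration-response screen, enzyme-free wells defined baseline while DMSO plates tracked drift. Each reaction combined TbPYK, substrate, compound and 130 uM ADP for 45 min at room temperature. Kinase-Glo Plus luminescence gave the signal.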
In the case of `N=c1ccn2c(n1)O[C@H]1[C@H](O)[C@@H](CO)O[C@H]12`, the Potency result was “inactive”.

Consider `Cc1ccccc1CNc1ncnc2c1ncn2C1OC(CO)C(O)C1O` (configuration not stated), for which the Potency entry was “inactive”.

For `CCC1C(=O)OCC1Cc1cncn1C` (configuration not stated), the Potency entry was “inactive”.

Turning to `C=CC(N)CCC(=O)O` (configuration not stated), the Potency result was “inactive”.

With `CC(N)C(=O)OC(C)(C)Cc1ccc(Cl)cc1` (configuration not stated), the Potency result was “inactive”.

`COc1ccc(/C=C/C(=O)Nc2ccccc2C(=O)O)cc1OC`: the Potency result was “inactive”.
